From PubChem BioAssay (NCATS)
Records with an inconclusive call do not appear. Active and inactive are the calls of the source. Calls come from the whole dose curve.

molecular target: Cytochrome P450 1A2 (Homo sapiens) (UniProt P05177); assay: p450-cyp1a2 (AID 410); details: recombinant CYP1A2, luciferin-ME demethylation, luminescence; series mostly up to 11.4 µM; activity change, negative = inhibition: at the top concentration;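 for activity change, negative = inhibition: -100% = full effect of reference inhibitor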
Method in brief: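 Read-out is luminescence from luciferin produced by CYP1A2 demethylation of Luciferin-ME (100uM, at Km). Detection reagent stopped the 60 min NADPH-dependent reaction; signals were normalized to 57 uM furafylline.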
Potency is the fitted concentration of half-maximal effect.

Chain of Cytochrome P450 1A2 (Homo sapiens) (P05177 whole entry, looked up): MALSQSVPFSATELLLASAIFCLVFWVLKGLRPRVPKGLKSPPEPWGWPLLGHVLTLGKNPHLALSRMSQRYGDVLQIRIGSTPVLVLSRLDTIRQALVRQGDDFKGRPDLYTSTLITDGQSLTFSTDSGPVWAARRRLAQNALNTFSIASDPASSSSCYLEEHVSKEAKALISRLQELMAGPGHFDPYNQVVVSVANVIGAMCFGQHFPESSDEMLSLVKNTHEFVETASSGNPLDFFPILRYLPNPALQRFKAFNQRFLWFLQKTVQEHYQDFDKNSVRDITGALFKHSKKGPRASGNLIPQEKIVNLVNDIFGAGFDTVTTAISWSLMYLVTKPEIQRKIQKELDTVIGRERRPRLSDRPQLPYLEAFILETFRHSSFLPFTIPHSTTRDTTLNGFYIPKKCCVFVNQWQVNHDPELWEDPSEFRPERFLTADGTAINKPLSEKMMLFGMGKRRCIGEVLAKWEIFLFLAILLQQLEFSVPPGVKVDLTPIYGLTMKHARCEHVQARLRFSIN

Compound	activity change, negative = inhibition	Potency
CN(C)CCCN1c2ccccc2Sc2ccc3ccccc3c21	-2.2% [at 2.29 µM] (inactive)	
ClC(=Nc1cccc2ccccc12)N(c1ccccc1)c1ccccc1		1000 nM (active)
O=C(c1ccncc1)N1CCC2(CCCN(c3cccc(-c4ccccc4)c3)C2)CC1		12600 nM (active)
Cc1ccc(-c2nc(-c3nccc4ccccc34)oc2-c2ccccc2)cc1		2510 nM (active)
COc1ccc2c(c1)N(CC[C@H]1CCCCN1C)c1ccccc1S2		1260 nM (active)
COc1ccc(Oc2ncc3nc(CCc4ccccc4)c(=O)n(C4CC4)c3n2)cc1		12600 nM (active)
Cc1nnc(S(=O)(=O)c2ccc(N=Nc3c(N)nc(N)nc3N)cc2)s1	-10.2% [at 2.29 µM] (inactive)	
COc1ccc2c(=O)cc(-c3ccncc3)oc2c1OC		1580 nM (active)
COc1cccc2c1[C@H](CO)N1[C@H](C#N)[C@@H]3C[C@H](C(=O)O)[C@@H]([C@@H]1C2)N3C	-21% [at 2.29 µM] (inactive)	
CN(C)CCCN1c2ccc3ccccc3c2Sc2cccc(Cl)c21		1000 nM (active)
COc1cccc(Nc2ncc3ncc(=O)n(C4CC4)c3n2)c1		631 nM (active)
CN(C)CCCN1c2ccc(O)cc2Sc2ccc(Cl)cc21		631 nM (active)
C=C(C)COc1ccc2c(c1)CCC1C2CC[C@]2(C)C(=O)/C(=N/O)CC12 (stereo not given in full)	-13.8% (inactive)	
CCCCNN	-6.5% [at 2.29 µM] (inactive)	
CC(CC(=O)O)(CC(=O)O)c1ccccc1	-0.7% (inactive)	
OC[C@@H]1O[C@@H](N2CCN([C@@H]3O[C@@H](CO)[C@@H](O)[C@H](O)[C@H]3O)CC2)[C@@H](O)[C@H](O)[C@H]1O	-9.7% [at 2.29 µM] (inactive)	
O=C1c2ccccc2C(O)(O)[C@@]1(O)[C@]1(O)C(=O)c2ccccc2C1(O)O	-7.5% [at 2.29 µM] (inactive)	
c1ccc2cc(NCNc3ccc4ccccc4c3)ccc2c1		631 nM (active)
N#Cc1c(NC(=O)C(F)(F)F)sc2c3c(=O)c4ccccc4c(=O)c=3oc3ccccc3c12		1000 nM (active)
NCCSCCC(=O)O	-2.9% (inactive)	

Compound	activity change, negative = inhibition	Potency
O=C1Oc2ccccc2C(=O)/C1=C\N1C(=O)N/C(=C\c2ccccc2O)C1=O		316 nM (active)
CC(=O)Nc1ccc(Cc2ccc3[nH]c(=O)cc(C)c3c2)cc1	-17% (inactive)	
Cc1cccc(CNc2ncnc3ccc(-c4ccc(C(=O)N(C)C)cc4)cc23)c1		15800 nM (active)
COc1ccc2nc3cc(Cl)ccc3c(Nc3ccc(O)c(CN4CCN(C)CC4)c3)c2c1		3980 nM (active)
C[C@@H]1CCCN(C[C@@H](O)CN2CCCc3ccccc32)C1	-10.7% (inactive)	
C[N+](C)([O-])CCC=C1c2ccccc2CCc2ccccc21		794 nM (active)
Cc1cc(Cl)nc(NC(=O)CSc2ccc(Cl)cc2)n1		5010 nM (active)
CSc1ccc2c(c1)N(CCCN(C)C)c1ccccc1S2		1260 nM (active)
C[C@@]12CC[C@@H]3[C@@H](CC[C@H]4C[C@@H](O)CC[C@]43C)[C@H]1CC[C@@H]2c1cc(C(F)(F)F)n[nH]1		3980 nM (active)
CC(=O)O[C@H]1CC[C@@]2(C)C(=CC[C@@H]3[C@@H]4CC[C@H](c5cc(C(F)(F)F)n(C(C)=O)n5)[C@]4(C)CC[C@@H]32)C1	-13.7% (inactive)	
O=C1C(Cl)=C(Sc2nnc3c4ccccc4c4ccccc4c3n2)C(=O)c2ccccc21		398 nM (active)
COCCn1c(=O)c(CCc2ccccc2)nc2cnc(Oc3cccc(Cl)c3)nc21		3980 nM (active)
Cc1c(S(=O)(=O)O)ccc(N=Nc2c(O)c(C(=O)O)cc3ccccc23)c1Cl		5010 nM (active)
Cc1ccc(N=Nc2c(O)c3ccccc3[nH]c2=O)c(S(=O)(=O)N(C)C)c1	-14.6% [at 2.29 µM] (inactive)	
O=[N+]([O-])c1ccc(S(=O)(=O)Cc2ccccc2)c2nonc12	-5.3% [at 2.29 µM] (inactive)	
Cn1c(=S)c2[nH]c(SCCCc3ccccc3)nc2n(C)c1=O		3160 nM (active)
C[C@]12CC[C@H]3c4ccc(O)cc4CC[C@@H]3[C@H]1CC[C@@H]2OC(=O)CCc1ccccc1	-13.8% [at 2.29 µM] (inactive)	
Nc1nc(Sc2ccc([N+](=O)[O-])c3nonc23)c2[nH]cnc2n1	-26.1% [at 2.29 µM] (inactive)	
CN(C)CCCn1c2c3ccccc3ccc2c2oc(=O)c3ccccc3c21		316 nM (active)
CC(C)[C@H](Sc1nc(N)nc2nc[nH]c12)C(=O)O		316 nM (active)
